Test results published in ChEMBL document CHEMBL3988442, “University of Dundee, Small-Polar-MMV Screening Library” (2021).
For some of these results: Results with a measured potency or affinity are listed apart.

Experiments:
Parameters in all cases: scale not given: direction of the effect not stated beside the values
[1] = target: Protein translocase subunit SecA (Escherichia coli (strain K12)) (UniProt P10408); test: Assay to Identify E. coli SecA ATPase Inhibitors; type: functional; settings: 30 µM
Protein translocase subunit SecA (Escherichia coli (strain K12)), sequence (P10408 whole entry): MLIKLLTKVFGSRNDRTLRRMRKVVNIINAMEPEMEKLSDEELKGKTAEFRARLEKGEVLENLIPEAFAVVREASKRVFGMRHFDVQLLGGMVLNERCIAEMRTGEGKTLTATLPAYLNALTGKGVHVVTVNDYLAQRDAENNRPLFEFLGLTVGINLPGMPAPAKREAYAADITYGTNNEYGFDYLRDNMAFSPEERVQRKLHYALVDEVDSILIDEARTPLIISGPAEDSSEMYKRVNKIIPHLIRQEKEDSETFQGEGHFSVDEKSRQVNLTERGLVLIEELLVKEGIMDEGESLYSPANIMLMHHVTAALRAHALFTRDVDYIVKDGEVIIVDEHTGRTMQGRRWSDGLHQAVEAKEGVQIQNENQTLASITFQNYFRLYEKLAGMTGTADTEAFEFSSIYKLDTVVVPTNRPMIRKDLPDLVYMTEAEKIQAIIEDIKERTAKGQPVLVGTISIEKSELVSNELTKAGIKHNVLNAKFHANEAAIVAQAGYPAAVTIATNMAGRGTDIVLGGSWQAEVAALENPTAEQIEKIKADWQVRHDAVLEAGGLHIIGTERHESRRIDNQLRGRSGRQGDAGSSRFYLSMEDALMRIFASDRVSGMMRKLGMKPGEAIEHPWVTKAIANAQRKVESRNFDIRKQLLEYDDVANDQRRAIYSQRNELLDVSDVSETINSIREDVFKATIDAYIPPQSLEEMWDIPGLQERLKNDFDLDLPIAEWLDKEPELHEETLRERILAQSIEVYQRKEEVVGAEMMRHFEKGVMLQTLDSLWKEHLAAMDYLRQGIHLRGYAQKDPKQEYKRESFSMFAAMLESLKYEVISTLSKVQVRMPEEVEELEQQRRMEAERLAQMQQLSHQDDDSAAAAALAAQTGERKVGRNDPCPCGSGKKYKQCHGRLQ

[2] = target: T1, Ubiquitin-activating enzyme e1, putative (Leishmania donovani (strain BPK282A1)) (UniProt E9BSI1); test: Leishmania donovani Ubiquitin Activating Enzyme (LdE1); type: functional; settings: 30 µM
T1 sequence (whole entry): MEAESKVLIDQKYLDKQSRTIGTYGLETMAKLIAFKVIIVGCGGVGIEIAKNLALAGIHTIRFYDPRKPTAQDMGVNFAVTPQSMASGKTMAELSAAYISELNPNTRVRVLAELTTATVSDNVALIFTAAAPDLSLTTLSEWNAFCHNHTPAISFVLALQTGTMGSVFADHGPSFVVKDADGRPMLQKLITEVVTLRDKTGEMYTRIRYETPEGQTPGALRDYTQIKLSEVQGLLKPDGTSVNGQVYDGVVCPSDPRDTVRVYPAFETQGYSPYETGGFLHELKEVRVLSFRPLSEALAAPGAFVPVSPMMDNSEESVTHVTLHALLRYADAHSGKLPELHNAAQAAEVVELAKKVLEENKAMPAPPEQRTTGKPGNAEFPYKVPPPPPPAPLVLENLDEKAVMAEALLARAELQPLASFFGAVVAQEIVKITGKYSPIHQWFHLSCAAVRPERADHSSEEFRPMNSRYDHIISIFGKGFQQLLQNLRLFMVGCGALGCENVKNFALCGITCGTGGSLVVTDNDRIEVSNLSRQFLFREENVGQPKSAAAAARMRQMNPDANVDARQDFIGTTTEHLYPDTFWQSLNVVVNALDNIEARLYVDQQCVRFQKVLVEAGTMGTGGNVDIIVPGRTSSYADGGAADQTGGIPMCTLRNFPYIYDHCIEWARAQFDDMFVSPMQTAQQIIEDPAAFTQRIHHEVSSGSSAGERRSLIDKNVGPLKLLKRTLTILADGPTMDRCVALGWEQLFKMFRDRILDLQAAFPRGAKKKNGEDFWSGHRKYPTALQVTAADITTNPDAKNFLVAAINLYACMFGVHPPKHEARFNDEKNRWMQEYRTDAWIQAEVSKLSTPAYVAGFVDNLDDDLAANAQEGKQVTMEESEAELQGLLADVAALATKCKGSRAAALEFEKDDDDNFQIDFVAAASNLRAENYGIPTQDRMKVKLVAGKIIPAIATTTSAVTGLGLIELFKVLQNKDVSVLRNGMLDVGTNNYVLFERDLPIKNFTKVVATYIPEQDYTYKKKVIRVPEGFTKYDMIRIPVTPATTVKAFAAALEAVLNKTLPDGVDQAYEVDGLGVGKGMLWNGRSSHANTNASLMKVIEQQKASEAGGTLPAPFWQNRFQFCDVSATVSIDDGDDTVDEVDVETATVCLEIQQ

[3] = target: AMP-activated protein kinase, AMPK (Homo sapiens) (UniProt P54646+O43741+P54619+Q9UGJ0+Q9Y478+Q13131+Q9UGI9); test: AMP-dependent Kinase enzyme assay. An in vitro enzyme assay that detects ADP turnover that is directly proportional to AMPK activity. This uses naive AMPK that is activated during the assay with MK-8722; type: functional; settings: 30 µM
[4] = target: Sialic acid-binding Ig-like lectin 9 (Homo sapiens) (UniProt Q9Y336); test: Hs-Siglec9 ALPHAscreen SOP 20170721; settings: 10 µM
Sialic acid-binding Ig-like lectin 9 (Homo sapiens), sequence (Q9Y336 whole entry): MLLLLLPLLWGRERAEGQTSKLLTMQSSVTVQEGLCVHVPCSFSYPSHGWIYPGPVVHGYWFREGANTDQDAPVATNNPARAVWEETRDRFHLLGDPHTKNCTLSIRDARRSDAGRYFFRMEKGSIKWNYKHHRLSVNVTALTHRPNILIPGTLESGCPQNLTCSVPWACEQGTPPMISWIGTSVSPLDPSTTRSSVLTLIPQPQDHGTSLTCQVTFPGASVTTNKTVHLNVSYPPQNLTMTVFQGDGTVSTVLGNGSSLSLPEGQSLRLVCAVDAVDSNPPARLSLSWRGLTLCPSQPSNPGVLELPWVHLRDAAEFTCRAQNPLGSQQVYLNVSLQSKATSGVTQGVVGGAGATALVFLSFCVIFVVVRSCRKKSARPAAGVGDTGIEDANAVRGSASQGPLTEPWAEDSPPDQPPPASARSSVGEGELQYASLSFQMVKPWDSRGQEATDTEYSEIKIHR

Trypanosoma cruzi = test: Trypanosoma cruzi phosphomannomutase and mannose-1-phosphate guanylyltransferase assay; type: functional; settings: 10 µM
[5] = target: T2, Arginase-2, mitochondrial (Homo sapiens) (UniProt P78540); test: in vitro enzyme assay to detect the production of urea directly proportional to the activity of Arginase II; type: functional; settings: 33.3 µM; also: in the data most compounds retested in dose-response had high values
T2 sequence (whole entry): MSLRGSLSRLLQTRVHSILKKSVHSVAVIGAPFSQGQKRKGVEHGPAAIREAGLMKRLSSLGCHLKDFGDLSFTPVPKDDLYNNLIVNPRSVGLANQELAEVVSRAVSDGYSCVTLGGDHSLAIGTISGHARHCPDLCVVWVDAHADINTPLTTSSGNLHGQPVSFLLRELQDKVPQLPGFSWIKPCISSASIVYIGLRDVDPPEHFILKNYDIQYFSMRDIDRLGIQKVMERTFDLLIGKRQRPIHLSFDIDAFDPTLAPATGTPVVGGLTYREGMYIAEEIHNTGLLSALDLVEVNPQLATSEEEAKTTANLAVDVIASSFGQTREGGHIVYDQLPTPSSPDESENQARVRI

[6] = target: T3, Proteasome subunit beta (Trypanosoma cruzi) (UniProt O96673); test: Trypanosoma cruzi proteasome chymotrypsin-like activity (TcProtChymo) assay.; also: in the data most compounds retested in dose-response had high values; type: functional; settings: 9.37 µM
T3 sequence (whole entry): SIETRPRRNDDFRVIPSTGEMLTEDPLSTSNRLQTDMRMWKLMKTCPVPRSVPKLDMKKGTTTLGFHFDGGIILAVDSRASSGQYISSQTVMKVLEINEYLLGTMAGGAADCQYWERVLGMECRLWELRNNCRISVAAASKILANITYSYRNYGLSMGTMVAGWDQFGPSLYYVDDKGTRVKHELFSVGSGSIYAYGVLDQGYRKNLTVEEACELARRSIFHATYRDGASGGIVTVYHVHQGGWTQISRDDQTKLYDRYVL

Homo sapiens = species: Homo sapiens; test: To identify inhibition of the IFN signalling (Jak-Stat) pathway via expression of an eGFP reporter gene under the control of an IFN-stimulated response element (ISRE) containing MxA promoter.; type: functional; settings: 30 µM
[7] = target: T4, Tyrosyl-tRNA synthetase, putative (Trypanosoma cruzi (strain CL Brener)) (UniProt Q4DSP6); test: Trypanosoma cruzi tyrosyl tRNA synthetase (TcYRS) _High Tyrosine SOP; type: functional; settings: 30 µM; also: in the data most compounds retested in dose-response had high values
T4 sequence (whole entry): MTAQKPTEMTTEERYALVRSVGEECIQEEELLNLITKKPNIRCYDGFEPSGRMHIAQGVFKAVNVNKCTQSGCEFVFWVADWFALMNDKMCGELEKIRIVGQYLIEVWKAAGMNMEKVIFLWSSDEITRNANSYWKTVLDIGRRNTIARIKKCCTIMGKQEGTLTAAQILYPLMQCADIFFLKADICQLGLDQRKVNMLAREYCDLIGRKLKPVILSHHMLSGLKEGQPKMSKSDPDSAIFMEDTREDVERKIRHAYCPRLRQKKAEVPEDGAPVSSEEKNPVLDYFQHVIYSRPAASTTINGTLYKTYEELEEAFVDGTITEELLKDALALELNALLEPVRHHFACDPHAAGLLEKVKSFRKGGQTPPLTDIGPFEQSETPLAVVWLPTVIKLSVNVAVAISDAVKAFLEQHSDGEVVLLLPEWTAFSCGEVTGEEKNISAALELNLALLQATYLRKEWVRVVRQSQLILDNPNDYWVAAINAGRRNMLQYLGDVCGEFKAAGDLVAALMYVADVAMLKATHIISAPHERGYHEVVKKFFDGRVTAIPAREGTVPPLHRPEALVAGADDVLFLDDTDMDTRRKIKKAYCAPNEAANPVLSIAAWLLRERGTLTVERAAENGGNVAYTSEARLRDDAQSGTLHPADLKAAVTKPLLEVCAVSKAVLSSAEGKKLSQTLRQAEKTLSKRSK

[8] = target: T4, Tyrosyl-tRNA synthetase, putative (Trypanosoma cruzi (strain CL Brener)); test: Trypanosoma cruzi tyrosyl tRNA synthetase (TcYRS) SOP; type: functional; settings: 30 µM
[9] = target: Chromo domain-containing protein 1 (Saccharomyces cerevisiae (strain ATCC 204508 / S288c) (Baker's yeast)) (UniProt P32657); test: ScCHD-1 Enzyme Inhibition Assay; type: functional; settings: 30 µM; also: in the data most compounds retested in dose-response had high values
Chromo domain-containing protein 1 (Saccharomyces cerevisiae (strain ATCC 204508 / S288c) (Baker's yeast)), sequence (P32657 whole entry, the tested form may be a part): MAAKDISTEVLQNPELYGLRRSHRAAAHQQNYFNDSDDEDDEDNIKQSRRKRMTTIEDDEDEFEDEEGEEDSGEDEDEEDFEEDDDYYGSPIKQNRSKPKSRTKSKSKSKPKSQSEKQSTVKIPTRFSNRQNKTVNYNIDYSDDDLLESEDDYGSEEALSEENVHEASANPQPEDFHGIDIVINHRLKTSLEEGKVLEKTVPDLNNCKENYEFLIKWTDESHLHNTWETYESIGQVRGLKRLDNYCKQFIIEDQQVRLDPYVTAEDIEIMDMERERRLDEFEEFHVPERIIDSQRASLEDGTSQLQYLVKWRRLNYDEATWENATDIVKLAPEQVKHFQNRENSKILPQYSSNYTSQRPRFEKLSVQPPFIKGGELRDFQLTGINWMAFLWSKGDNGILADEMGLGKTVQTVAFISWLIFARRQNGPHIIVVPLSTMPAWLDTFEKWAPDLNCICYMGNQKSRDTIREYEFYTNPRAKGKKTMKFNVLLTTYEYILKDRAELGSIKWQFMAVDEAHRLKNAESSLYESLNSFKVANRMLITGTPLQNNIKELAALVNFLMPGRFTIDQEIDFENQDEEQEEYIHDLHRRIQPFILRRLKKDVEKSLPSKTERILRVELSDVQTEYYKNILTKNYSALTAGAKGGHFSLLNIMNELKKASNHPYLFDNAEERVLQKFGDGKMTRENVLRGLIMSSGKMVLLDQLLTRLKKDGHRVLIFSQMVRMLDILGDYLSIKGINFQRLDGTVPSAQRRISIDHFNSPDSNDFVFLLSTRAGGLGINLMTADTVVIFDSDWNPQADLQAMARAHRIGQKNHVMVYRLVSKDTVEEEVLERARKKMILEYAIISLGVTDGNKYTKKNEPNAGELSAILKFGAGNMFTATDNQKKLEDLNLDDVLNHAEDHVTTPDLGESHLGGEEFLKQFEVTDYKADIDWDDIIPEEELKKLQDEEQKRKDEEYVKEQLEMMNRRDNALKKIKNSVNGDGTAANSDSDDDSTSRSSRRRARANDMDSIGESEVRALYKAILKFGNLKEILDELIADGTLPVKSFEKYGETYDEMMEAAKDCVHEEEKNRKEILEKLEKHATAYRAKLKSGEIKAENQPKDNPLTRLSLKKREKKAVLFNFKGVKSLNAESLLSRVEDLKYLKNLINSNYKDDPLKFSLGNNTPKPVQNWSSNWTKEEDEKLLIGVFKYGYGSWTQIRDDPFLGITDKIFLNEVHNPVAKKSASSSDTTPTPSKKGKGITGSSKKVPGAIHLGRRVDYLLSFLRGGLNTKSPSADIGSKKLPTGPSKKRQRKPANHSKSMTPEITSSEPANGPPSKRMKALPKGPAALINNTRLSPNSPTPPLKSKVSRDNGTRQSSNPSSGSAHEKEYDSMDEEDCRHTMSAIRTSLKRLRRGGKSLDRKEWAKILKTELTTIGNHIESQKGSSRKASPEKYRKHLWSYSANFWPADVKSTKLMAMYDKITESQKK

Row | Compound | Percent Effect [1] | Percent Effect [2] | Percent Effect [3] | Percent Effect [4] | Percent Effect (Trypanosoma cruzi) | Percent Effect [5] | Percent Effect [6] | Percent Effect (Homo sapiens) | Percent Effect [7] | Percent Effect [8] | Percent Effect [9]
1 | CCS(=O)(=O)N1CCc2c(cccc2NC(=O)NCCOC)C1 | -5.83% | 5.26% | 6.05% | 2.98% | -0.0974% | -2.37% | 7.77% | 8.27% | 4.25% | 13% | -5.11%
2 | CCc1nc(CN2CCCN(C(=O)C(C)n3cncn3)CC2)cs1 (stereo not given) | -4.01% | 2.6% | -3.41% | 4.94% | -6.93% | 6.05% | 4.05% | 19.8% | 4.85% | 2.44% | -3.41%
3 | COc1ccc(OC)c(C(C)Nc2nc3c(C)nn(C)c3c(=O)n2C)c1 (stereo not given) | -5.58% | -5.2% | 5.05% | 1.13% | -6.2% | -22.1% | 14.8% | 38.9% | -2.15% | -3.7% | -5.55%
4 | COc1cccc(COCC(=O)N2CCN(CC(C)(C)O)CC2)c1 | 1.47% | -5.26% | 7.35% | 8.14% | -3.76% | 6.51% | -0.167% | 21% | 1.47% | -2.44% | -5.7%
5 | Nc1cc(CCCNC(=O)NC2CC2)nn1-c1ccccc1 | -3.6% | 5.48% | 1.41% | -7.75% | -6.27% | -6.82% | 14.7% | 3.12% | 0% | 5% | -2.26%
6 | CSCC(=O)N1CCCN(c2ccccc2C)CC1 | -7.55% | 2.7% | -2.83% | -3.96% | -5.18% | -0.248% | 1.8% | 4.54% | 1.07% | 6.17% | -3.91%
7 | COc1cc(C(=O)Nc2c(C)noc2C)ccc1C | -3.57% | 17.7% | 2.44% | 6.13% | 3.87% | -4.56% | 1.88% | 18.6% | 4.43% | 16.5% | -5.84%
8 | COc1ccc(N2CCC(C(=O)/N=c3/[nH]ccs3)CC2)nn1 | -5.79% | 1.33% | 5.74% | 6.32% | 0.589% | -13.9% | 11.3% | 44.8% | 5.29% | 12.8% | -12.7%
9 | COCCn1cc(C(=O)N2CCCC2c2cc(C)no2)ccc1=O (stereo not given) | -2.03% | 8.11% | 1.75% | 2.51% | -0.965% | 2.38% | 9.48% | 1.94% | 7.94% | 12.2% | -3.51%
10 | COCCN1CCc2cc(C(=O)NCC3CC3)c(NC(C)C)nc2CC1 | -2.06% | 8% | 4.16% | 9.64% | -1.74% | -27.8% | 13.2% | 55.7% | 1.04% | 12.5% | -10.2%
11 | CS(=O)(=O)N1CCC(Oc2cnccn2)CC1 | -2.51% | 10.4% | -2.43% | 6.29% | 2.46% | 1.94% | 14.1% | 7.55% | 4.23% | 11.5% | -8.42%
12 | CC(C)C(C(=O)N1CCCN(Cc2cnn(C)c2)CC1)n1cncn1 (stereo not given) | -1.34% | 0% | 2.52% | 2.77% | -5.8% | 2.76% | 7.82% | -12.4% | 1.07% | -1.24% | 2.06%
13 | Cc1c(C)n(Cc2ccncc2)c2nc3c(c(N)c12)CCCCC3 | -2.06% | 6.67% | 9.29% | 1.27% | 9.43% | -1.94% | 15.3% | 43.7% | 3.17% | 12.8% | -10.9%
14 | N#Cc1ccccc1N1CCCN(C(=O)CCc2nccs2)CC1 | -2.01% | 12.7% | -0.172% | 4.85% | -4.25% | 5.7% | 3.36% | 17.5% | 3.45% | 11.4% | -6.41%
15 | CCOC(=O)NC(CNC(=O)c1ccccn1)CC(C)C (stereo not given) | -4.62% | 5.41% | 0.908% | -3.92% | -3.03% | 2.23% | 4.72% | -2.89% | 2.15% | 8.64% | -5.52%
16 | Cc1ccc2c(n1)N(C)CCN(C(=O)C1CC1)C2 | 1.38% | 8% | 0.651% | 2.31% | -8.69% | -54.3% | 7.69% | 12.1% | 2.08% | 17.5% | -6.8%
17 | O=C(c1ccnnc1)N1CCN2C[C@H](Oc3cccc(F)c3)C[C@H]2C1 | -1.92% | 8% | -1.06% | 6.61% | -2.7% | -20.2% | 1.37% | -0.178% | -2.08% | 10% | -6.63%
18 | O=C(NCN1CCc2ccccc2C1)c1cnccn1 | -0.536% | 2.7% | -2.81% | -3.19% | -7.33% | 2.73% | 10.4% | 0.709% | 1.07% | 6.17% | -6.84%
19 | Clc1snnc1CN1CCOC(CNc2cccnn2)C1 (stereo not given) | 0.0334% | -2.6% | -5.26% | 8.04% | 5.8% | 5.34% | 1.18% | -0.834% | 4.85% | 12.2% | -5.35%
20 | Cc1nn(C)c(C)c1C1CCCN1Cc1nc(C2CC2)no1 (stereo not given) | -2.91% | 16.2% | 0.977% | -3.54% | 6.22% | -0.924% | 15.6% | 16.5% | 5.94% | 18.3% | -7.69%
